Results from PubChem BioAssay.
The source made the active and inactive calls.

Columns and labels:
[1] = target: Albumin (Bos taurus) (UniProt P02769); assay: compounds binding labelled BSA control protein – biochemical, small-molecule microarray, Alexa647 label, 635/667 nm fluorescence, artefact control for SMM control protein annotation, profiling panel (AID 1118); details: BSA-A647 binding, fluorescence 635 nm, higher = more signal;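 further: score merges 667 nm emission intensity and signal-to-noise per printed compound spot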
[2] = probe aXIP binding to arrayed compounds – biochemical, NeuroSMM set, 635/667 nm fluorescence, primary screen (AID 1119); details: small-molecule microarray, higher = more signal, called active from +8 up or from −8 down;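 further: probe is the protein aXip251-270 applied at 1 µg/mL to compound-printed slides; binding of probe to printed compounds measured as 667 nm fluorescence plus signal to noise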
[3] = probe aNOTCH3 binding on compound microarray – biochemical, small-molecule microarray, 635/667 nm fluorescence, primary screen (AID 1120); details: higher = more signal;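 further: probe is a biotin-tagged antibody raised against NOTCH3 rather than NOTCH3 protein; score merges spot fluorescence near 667 nm with spot signal to noise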
[4] = probe aNOTCH2 binding on compound microarray – biochemical, small-molecule microarray, 635/667 nm fluorescence, primary screen (AID 1121); details: higher = more signal;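 further: score merges feature fluorescence read at 667 nm with its signal to noise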
[5] = target: Carbonic anhydrase 2 (Homo sapiens) (UniProt P00918); assay: compounds binding carbonic anhydrase 2 – biochemical, small-molecule microarray, Alexa647-labelled CAII, profiling panel (AID 1122); details: CAII-A647 binding fluorescence, higher = more signal
[6] = COS7 lysate on small-molecule microarray, probe aHis, 635 nm (AID 1123); details: COS7 cell lysate, fluorescence, higher = more signal;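 further: z-score combines 667nm fluorescence intensity with signal-to-noise per printed compound spot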
[7] = probe aLAP1 signal on lysate-treated microarray – cell lysate, small-molecule microarray, COS7 lysate, primary screen (AID 1124); details: probe aLAP1, fluorescence, higher = more signal;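 further: lysate comes from COS7 cells expressing LAP1 and is applied at 0.3 µg/mL; score merges spot fluorescence near 667 nm with signal-to-noise over triplicate slides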
[8] = tested on: Sam68 (KHDRBS1); assay: compounds binding KHDRBS1 protein – biochemical, small-molecule microarray, 635 nm fluorescence, primary screen (AID 1125); details: higher = more signal;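 further: score merges 667 nm channel intensity with signal to noise over triplicate slides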
[9] = tested on: Chordin-like protein 2 (CHRDL2); assay: compounds binding chordin-like 2 – biochemical, small-molecule microarray, 635 nm fluorescence, primary screen (AID 1126); details: fluorescence 635 nm, higher = more signal;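 further: printed compound slides probed with Chrdl2 protein at 4 µg/mL for 1 h at 4 C; score merges 667 nm emission intensity with signal to noise over three replicate slides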
[10] = target: Concanavalin-A (Canavalia ensiformis) (UniProt P02866); assay: compounds binding concanavalin A lectin – biochemical, small-molecule microarray, Alexa647 label, 635 nm, artefact control for SMM control protein annotation, primary screen (AID 1127); details: ConA-A647 binding fluorescence, higher = more signal;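 further: z combines 667 nm emission intensity with signal-to-noise across three replicate slides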
[11] = compounds binding Alexa647 anti-His antibody – biochemical, small-molecule microarray, 635 nm fluorescence, artefact control for SMM control protein annotation, primary screen (AID 1128); details: higher = more signal;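 further: score merges feature fluorescence with signal-to-noise for each printed compound spot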
[12] = tested on: Human papillomavirus type 1a E7 protein (residues 1-88); assay: HPV1a E7 small-molecule binders, primary screen, biochemical, small-molecule microarray, residues 1-88, 635 nm (AID 1129); details: small-molecule microarray binding, fluorescence 635 nm; higher = more signal
[13] = target: Focal adhesion kinase 1 (Homo sapiens) (UniProt Q05397); assay: PTK2 protein binding on printed compound slides – biochemical, small-molecule microarray, 635/667 nm fluorescence, BSA, DTT, primary screen (AID 1130); details: 635 nm fluorescence, higher = more signal;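 further: composite of spot emission at 667 nm and signal to noise over triplicate slides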
[14] = tested on: Fibrinogen (Alexa647-labelled); assay: Alexa647-fibrinogen binding to printed small molecules – biochemical, small-molecule microarray, 635/667 nm fluorescence, artefact control for SMM control-protein annotation, profiling panel (AID 1131); details: fibrinogen-A647 binding fluorescence, higher = more signal;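 further: z-score merges 667 nm fluorescence with per-spot signal-to-noise over triplicate slides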
[15] = target: Follistatin (Homo sapiens) (UniProt P19883); assay: FST protein binding to printed compounds – biochemical, small-molecule microarray, 635/667 nm fluorescence, primary screen (AID 1132); details: 635 nm fluorescence, higher = more signal
[16] = target: Fibroblast growth factor 2 (Homo sapiens) (UniProt P09038); assay: basic fibroblast growth factor binding to printed compounds – biochemical, small-molecule microarray, 635/667 nm fluorescence, primary screen (AID 1133); details: FGF2, fluorescence 635/667, higher = more signal
[17] = JC-1 mitochondrial potential readout, lung cancer cells – cell-based, A549, JC-1 fluorescence, basal, 24 h, 100 nL, profiling panel (AID 1138); details: higher = more signal;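 further: A549 lung adenocarcinoma cells under basal conditions with no added stimulus; test concentration not given here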
[18] = tested on: Lefty1; assay: Lefty1 protein binding to printed compounds – biochemical, small-molecule microarray, 635/667 nm fluorescence, primary screen (AID 1139); details: fluorescence 635/667, higher = more signal
[19] = tested on: wheat germ agglutinin (Triticum aestivum), Alexa647-labelled; assay: Alexa647-WGA lectin binding to printed small molecules – biochemical, small-molecule microarray, 635/667 nm fluorescence, artefact control for SMM control-protein annotation, profiling panel (AID 1140); details: WGA-A647 binding, 635 nm fluorescence, higher = more signal;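 further: score merges 667 nm feature emission with signal to noise over triplicate slides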
[20] = target: Luciferin 4-monooxygenase (Photinus pyralis) (UniProt P08659); assay: inhibition of purified Photinus pyralis luciferase – biochemical, luminescence, purified enzyme, 2006 set, primary screen (AID 1141); details: purified firefly luciferase, SteadyGlo luminescence, 30 min; higher = more signal, called active from +8 up or from −8 down;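 further: cell-free assay with purified firefly luciferase at 100 ng per well in PBS; test concentration not given here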
Sequence of Luciferin 4-monooxygenase (Photinus pyralis) (P08659 whole entry, looked up): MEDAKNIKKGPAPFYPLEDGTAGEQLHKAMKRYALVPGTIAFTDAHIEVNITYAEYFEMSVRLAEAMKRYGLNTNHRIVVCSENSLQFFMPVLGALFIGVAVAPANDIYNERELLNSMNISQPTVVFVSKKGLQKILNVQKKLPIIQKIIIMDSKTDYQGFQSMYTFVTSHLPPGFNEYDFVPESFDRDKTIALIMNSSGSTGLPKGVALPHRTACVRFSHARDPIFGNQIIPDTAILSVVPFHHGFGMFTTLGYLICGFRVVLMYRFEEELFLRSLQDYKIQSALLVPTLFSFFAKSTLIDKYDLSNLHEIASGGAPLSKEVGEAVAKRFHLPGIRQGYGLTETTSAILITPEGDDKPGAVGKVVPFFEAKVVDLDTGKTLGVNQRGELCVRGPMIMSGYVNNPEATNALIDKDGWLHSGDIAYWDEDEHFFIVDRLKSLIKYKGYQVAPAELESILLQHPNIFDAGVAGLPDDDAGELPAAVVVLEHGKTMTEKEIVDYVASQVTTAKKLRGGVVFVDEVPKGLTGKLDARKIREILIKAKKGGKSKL

Sequence of Concanavalin-A (Canavalia ensiformis) (P02866 whole entry, looked up): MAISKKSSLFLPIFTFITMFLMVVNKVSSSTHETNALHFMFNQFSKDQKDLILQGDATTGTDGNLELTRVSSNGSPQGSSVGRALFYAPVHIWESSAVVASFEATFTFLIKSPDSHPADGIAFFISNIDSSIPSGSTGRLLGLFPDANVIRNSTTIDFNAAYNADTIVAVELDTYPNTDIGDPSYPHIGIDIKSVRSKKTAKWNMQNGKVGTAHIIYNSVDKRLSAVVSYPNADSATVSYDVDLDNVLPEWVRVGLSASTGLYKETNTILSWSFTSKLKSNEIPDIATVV
Sequence of Focal adhesion kinase 1 (Homo sapiens) (Q05397 whole entry, looked up): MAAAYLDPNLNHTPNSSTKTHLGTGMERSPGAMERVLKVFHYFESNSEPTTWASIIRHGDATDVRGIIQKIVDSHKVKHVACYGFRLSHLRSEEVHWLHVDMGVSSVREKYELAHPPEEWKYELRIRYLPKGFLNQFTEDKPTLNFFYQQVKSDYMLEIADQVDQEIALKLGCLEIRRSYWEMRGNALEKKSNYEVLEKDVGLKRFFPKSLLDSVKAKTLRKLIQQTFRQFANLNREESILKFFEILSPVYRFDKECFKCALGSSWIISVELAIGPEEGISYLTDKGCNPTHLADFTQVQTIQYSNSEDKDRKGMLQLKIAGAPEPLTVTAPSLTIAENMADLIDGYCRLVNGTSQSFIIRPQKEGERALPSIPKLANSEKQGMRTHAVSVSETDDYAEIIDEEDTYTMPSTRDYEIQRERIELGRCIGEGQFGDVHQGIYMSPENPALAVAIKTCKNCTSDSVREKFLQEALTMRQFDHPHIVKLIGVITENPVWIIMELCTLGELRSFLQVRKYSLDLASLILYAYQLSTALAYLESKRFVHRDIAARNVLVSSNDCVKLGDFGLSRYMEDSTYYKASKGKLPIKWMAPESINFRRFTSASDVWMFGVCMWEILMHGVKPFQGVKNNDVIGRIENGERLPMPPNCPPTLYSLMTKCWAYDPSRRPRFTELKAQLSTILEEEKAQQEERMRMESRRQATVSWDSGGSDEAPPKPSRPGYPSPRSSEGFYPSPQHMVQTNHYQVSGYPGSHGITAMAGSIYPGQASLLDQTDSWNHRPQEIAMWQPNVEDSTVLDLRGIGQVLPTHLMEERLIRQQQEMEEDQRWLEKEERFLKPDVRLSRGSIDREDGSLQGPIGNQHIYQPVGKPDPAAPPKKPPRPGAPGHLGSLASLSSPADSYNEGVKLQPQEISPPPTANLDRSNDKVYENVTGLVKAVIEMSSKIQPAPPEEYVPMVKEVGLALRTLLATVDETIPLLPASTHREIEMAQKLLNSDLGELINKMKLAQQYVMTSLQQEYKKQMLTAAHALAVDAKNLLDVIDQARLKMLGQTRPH
Sequence of Fibroblast growth factor 2 (Homo sapiens) (P09038 whole entry, looked up): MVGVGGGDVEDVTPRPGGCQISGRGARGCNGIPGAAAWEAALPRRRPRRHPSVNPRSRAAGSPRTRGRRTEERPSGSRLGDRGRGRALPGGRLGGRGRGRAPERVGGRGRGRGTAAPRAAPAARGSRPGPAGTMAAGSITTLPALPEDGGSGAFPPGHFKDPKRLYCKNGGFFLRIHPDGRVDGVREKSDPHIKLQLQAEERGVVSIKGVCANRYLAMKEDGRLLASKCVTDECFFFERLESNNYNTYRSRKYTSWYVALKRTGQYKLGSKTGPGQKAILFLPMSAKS
Sequence of Follistatin (Homo sapiens) (P19883 whole entry, looked up): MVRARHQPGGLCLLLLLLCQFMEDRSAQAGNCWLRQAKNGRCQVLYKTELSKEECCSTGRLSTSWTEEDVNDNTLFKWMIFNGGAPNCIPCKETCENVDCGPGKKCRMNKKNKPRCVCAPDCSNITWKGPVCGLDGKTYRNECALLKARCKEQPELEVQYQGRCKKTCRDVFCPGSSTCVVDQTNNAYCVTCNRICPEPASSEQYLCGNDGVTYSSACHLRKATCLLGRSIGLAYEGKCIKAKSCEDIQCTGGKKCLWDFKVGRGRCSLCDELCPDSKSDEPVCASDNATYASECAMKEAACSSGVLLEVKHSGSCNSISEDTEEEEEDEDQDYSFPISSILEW
Sequence of Albumin (Bos taurus) (P02769 whole entry, looked up): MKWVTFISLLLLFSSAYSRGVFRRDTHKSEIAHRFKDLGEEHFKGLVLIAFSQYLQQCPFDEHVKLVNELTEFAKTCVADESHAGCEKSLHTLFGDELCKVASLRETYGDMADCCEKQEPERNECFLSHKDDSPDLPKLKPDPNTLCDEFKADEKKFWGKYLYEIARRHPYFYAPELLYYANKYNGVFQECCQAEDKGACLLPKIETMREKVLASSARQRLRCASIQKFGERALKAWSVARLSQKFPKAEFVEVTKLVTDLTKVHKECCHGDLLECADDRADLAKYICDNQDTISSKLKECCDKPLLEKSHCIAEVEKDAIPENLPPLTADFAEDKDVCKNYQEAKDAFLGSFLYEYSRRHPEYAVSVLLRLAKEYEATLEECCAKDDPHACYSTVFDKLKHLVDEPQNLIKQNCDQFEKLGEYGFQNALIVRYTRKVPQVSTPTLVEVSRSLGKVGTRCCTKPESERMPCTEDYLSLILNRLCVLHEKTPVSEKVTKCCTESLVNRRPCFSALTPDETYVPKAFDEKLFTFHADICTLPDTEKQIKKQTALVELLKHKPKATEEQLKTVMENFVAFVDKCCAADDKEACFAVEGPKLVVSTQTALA

SMILES | composite z-score [1] | composite Z-score [2] | composite z-score [3] | composite z-score [4] | composite z-score [5] | composite z-score [6] | composite z-score [7] | composite z-score [8] | composite z-score [9] | composite z-score [10] | composite z-score [11] | composite z-score [12] | composite z-score [13] | composite z-score [14] | composite z-score [15] | composite z-score [16] | z-score [17] | composite z-score [18] | composite z-score [19] | z-score [20]
O=c1cccc(-c2ccccc2Cl)o1 | 0.18 | 0.0241 (inactive) | -0.177 | -0.199 | -0.0836 | -0.011 | -0.235 | 0.102 | 0.0431 | -0.415 | 0.0166 | 0.461 | 0.678 | -0.0231 | 0.0968 | -0.488 | -0.556 | 0.0182 | -0.0467 | 0.294 (inactive)
CCOC(=O)[C@H]1C/C=C/C[C@H](C(=O)OCC)C(=O)O[C@H]2[C@@H](OC)O[C@H](CO)[C@@H](OC(=O)c3ccc(Br)cc3)[C@@H]2OC1=O | 0.184 | 0.38 (inactive) | 0.037 | -0.0956 | 0.397 | 0.306 | 0.435 | -0.0942 | 0.406 | 0.205 | 0.272 | 0.189 | 0.143 | 0.223 | 1.06 | 1.06 | 2.47 | 0.31 | 0.329 | -0.0361 (inactive)
CC#CC(=O)Oc1ccc(Br)cc1C=CC(=O)OCC | -0.107 | 1.39 (inactive) | 0.144 | -0.0529 | 0.18 | 0.942 | 0.158 | 0.582 | 0.103 | 0.269 | -0.179 | 1.06 | 0.167 | -0.382 | 0.233 | -0.0698 | -0.817 | 0.0606 | 0.665 | -0.39 (inactive)
O=C1O[C@@H](c2ccccc2)[C@@H](c2ccccc2)N2[C@@H](c3ccccc3OCCO)[C@]3(C(=O)Nc4ccc(C#CC5(O)CCCCCC5)cc43)[C@@H](C(=O)N3CCN(c4ncccn4)CC3)[C@H]12 | 0.287 | 0.276 (inactive) | -0.0416 | -0.131 | 0.398 | 1.47 | 0.795 | 1.21 | 0.183 | 1.02 | 1.25 | 1.2 | 0.564 | 0.885 | 1.03 | 1.15 | -0.758 | 0.62 | 0.742 | -1.39 (inactive)
CN1C(=O)C2C=CC(C(O)c3c(F)cccc3Cl)N(NC(=O)OC(C)(C)C)C2C1=O (stereo not given) | 0.972 | 2.18 (inactive) | -0.0362 | 0.109 | 0.572 | 2.75 | 0.67 | 1.22 | -0.729 | 0.918 | 1.11 | 1.09 | 0.427 | 1.01 | 0.453 | -0.174 | 0.584 | -0.242 | 0.634 | 0.682 (inactive)
C=C(CCCC)/C(=C/C[C@H](OC(C)=O)c1ccccc1OCCO)c1cnc2ccccc2c1 | 0.553 | 0.282 (inactive) | -0.12 | -0.173 | 0.5 | 0.376 | 0.0282 | 0.8 | 0.77 | 0.706 | 0.528 | 0.545 | -0.0464 | -0.128 | 0.891 | 0.481 | 1.76 | 0.861 | 0.664 | -0.895 (inactive)
C=CCC(OC(C)=O)[C@@H]1[C@@H](N(Cc2ccc(-c3ccccc3)cc2)C(=O)Cc2ccc(F)cc2)c2cc(OCCCO)ccc2N1C(=O)c1ccc2ccccc2c1 (stereo not given in full) | -0.153 | -0.301 (inactive) | 0.119 | 0.0251 | 0.0176 | 0.361 | 0.225 | 0.112 | -0.132 | -1.04 | -0.264 | -0.0066 | 0.16 | -0.163 | 0.296 | 0.288 | 1.73 | 0.125 | -0.117 | -0.87 (inactive)
CC[C@@H]1C=C(C(=O)O)[C@H](c2cccc3ccccc23)N1S(=O)(=O)c1ccc(C)cc1 | 0.8 | -0.122 (inactive) | 0.0225 | 0.0477 | 0.664 | 1.58 | 0.687 | 1.05 | 0.0837 | 0.774 | 1.18 | 1.11 | 1.39 | 0.159 | 0.414 | 0.108 | -0.345 | -0.103 | 0.302 | 1.46 (inactive)
C=CCN(Cc1ccccc1)C(=O)C(c1cccs1)N(C(=O)/C=C\C(=O)O)c1ccc(CCOCCO)cc1 (stereo not given) | 0.955 | 0.0165 (inactive) | -0.416 | -0.135 | 0.864 | -0.691 | -0.679 | -1.33 | -2.25 | -0.931 | -0.709 | -0.755 | -0.618 | -1.23 | -1.32 | -0.78 | 1.37 | -1.16 | -1.01 | -3.88 (inactive)
COCCCNC(=O)[C@]1(Cc2ccccc2)N=C(c2ccc(OCCCO)cc2)O[C@@H]1c1ccccc1CN=[N+]=[N-] | 0.999 | -0.127 (inactive) | 0.16 | 0.266 | 0.694 | 3.21 | 0.465 | 1.28 | -0.431 | 1.16 | 2.51 | 1.14 | 0.802 | 0.957 | 1.31 | 1.46 | 1.16 | -0.0031 | 0.963 | -0.932 (inactive)
C=CCN1Cc2ccccc2[C@@H]2OC(c3ccc(OCCCO)cc3)=N[C@]2(CCS(=O)(=O)c2ccccc2)C1=O | -0.292 | 0.187 (inactive) | 0.233 | -0.0664 | 0.254 | 2.96 | 0.725 | 1.3 | 1.03 | 1.21 | 1.56 | 1.2 | 0.772 | 0.811 | 1.4 | 1.78 | 1.37 | 0.602 | 0.393 | -2.38 (inactive)
